By inhibition is commonly meant the drop in the measured response relative to a control, in per cent.

Among all 2,700 compounds or so, about 160 (5.9%) showed an effect of 50% or more. For the sample, strong results were picked, then their nearest neighbours and some compounds at random.

This experiment deals with Nonstructural protein 3 (Zika virus) (UniProt A0A024AXB9).
Sequence of Nonstructural protein 3 (Zika virus) (A0A024AXB9 as listed by the source): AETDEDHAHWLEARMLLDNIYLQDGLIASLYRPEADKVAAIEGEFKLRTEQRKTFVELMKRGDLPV

With `COC(=O)c1cncc(OCc2cc(OC)nc(N3CCNCC3)n2)c1`, the inhibition is, setting by setting: (PRVABC59, Concentration 49.5 uM, Number of replicates 2.0, Standard deviation 0.44537620063304795 %) 8.58%; (PRVABC59, Concentration 99.01 uM, Number of replicates 2.0, Standard deviation 1.920430256118165 %) 19.8%; (PRVABC59, Concentration 198.0 uM, Number of replicates 2.0, Standard deviation 1.464841031153957 %) 42.9%.

As to `COc1cc(C(=O)Nc2cnc3ccccc3c2)nc(N2CCNCC2)n1`, the inhibition reads like this: (PRVABC59, Concentration 49.5 uM, Number of replicates 2.0, Standard deviation 31.670721297793175 %) 46.6%; (PRVABC59, Concentration 99.01 uM, Number of replicates 2.0, Standard deviation 1.978331259427643 %) 52.6%; (PRVABC59, Concentration 198.0 uM, Number of replicates 2.0, Standard deviation 3.25586764970173 %) 44.4%.

As for `COc1cc(COc2cncc3ccccc23)nc(N2CCNCC2)n1`, the inhibition came out at 18.2% (PRVABC59, Concentration 49.5 uM, Number of replicates 2.0, Standard deviation 3.6633197788698872 %); 33.6% (PRVABC59, Concentration 99.01 uM, Number of replicates 2.0, Standard deviation 8.620902514901289 %); 48.9% (PRVABC59, Concentration 198.0 uM, Number of replicates 2.0, Standard deviation 2.631600667850739 %).

Turning to `CCCC[C@H](NC(C)=O)C(=O)N[C@H](C(=O)NCc1ccc(CN)cc1)c1ccc(OCc2ccccc2)cc1`, the inhibition is, setting by setting: (PRVABC59, Concentration 49.5 uM, Number of replicates 2.0, Standard deviation 3.0246149725930045 %) 4.96%; (PRVABC59, Concentration 99.01 uM, Number of replicates 2.0, Standard deviation 5.4426160865401085 %) 91.7%; (PRVABC59, Concentration 198.0 uM, Number of replicates 2.0, Standard deviation 0.23672907001683724 %) 97.8%.

With `CCCC[C@H](NC(C)=O)C(=O)N[C@H](C(=O)NCc1ccc(CN)cc1)c1ccccc1`, the inhibition worked out at 1.09% (PRVABC59, Concentration 49.5 uM, Number of replicates 2.0, Standard deviation 2.0326302034025616 %); 27.9% (PRVABC59, Concentration 99.01 uM, Number of replicates 2.0, Standard deviation 38.99982941752366 %); 79.1% (PRVABC59, Concentration 198.0 uM, Number of replicates 2.0, Standard deviation 3.137845684278008 %).

For the compound `CCCC[C@H](NC(C)=O)C(=O)N[C@H](C(=O)NCc1ccc(C(N)=O)cc1)c1ccc(OCc2ccccc2)cc1`, the inhibition (PRVABC59, Concentration 49.5 uM, Number of replicates 2.0, Standard deviation 2.8803277655268693 %) is 26.6%; the inhibition (PRVABC59, Concentration 99.01 uM, Number of replicates 2.0, Standard deviation 0.054514419737930774 %) was found to be 98.6%; the inhibition (PRVABC59, Concentration 198.0 uM, Number of replicates 2.0, Standard deviation 0.07632018763310308 %) is 99.1%.

In the case of `CCCC[C@H](NC(C)=O)C(=O)N[C@H](C(=O)Nc1ccc(C(N)=O)cc1)c1ccc(OCc2ccccc2)cc1`, the inhibition by setting is: (PRVABC59, Concentration 49.5 uM, Number of replicates 2.0, Standard deviation 1.0117053428289626 %) -1.83%; (PRVABC59, Concentration 99.01 uM, Number of replicates 2.0, Standard deviation 0.9364545471831264 %) 1.23%; (PRVABC59, Concentration 198.0 uM, Number of replicates 2.0, Standard deviation 0.5455676889131452 %) 17.7%.

With `CCCC[C@H](NC(C)=O)C(=O)N[C@@H](C(=O)NCc1ccc(C(N)=O)cc1)c1ccc(OCc2ccccc2)cc1`, the inhibition is -0.555% (PRVABC59, Concentration 49.5 uM, Number of replicates 2.0, Standard deviation 1.682765526064386 %); 2.22% (PRVABC59, Concentration 99.01 uM, Number of replicates 2.0, Standard deviation 1.8317792493099265 %); 8.29% (PRVABC59, Concentration 198.0 uM, Number of replicates 2.0, Standard deviation 1.8535860287294632 %).

Regarding `CCCCCC(=O)N[C@H](C(=O)NCc1cccc(CN)c1)C1CCCCC1`, the inhibition (PRVABC59, Concentration 49.5 uM, Number of replicates 2.0, Standard deviation 0.08302069360936502 %) was -2.7%; the inhibition (PRVABC59, Concentration 99.01 uM, Number of replicates 2.0, Standard deviation 0.655862366837183 %) was -1.9%; the inhibition (PRVABC59, Concentration 198.0 uM, Number of replicates 2.0, Standard deviation 0.31962821211509684 %) is 41.3%.

As for `COc1ccc2nc(C(F)(F)F)nc(N3CCN(c4ccc(N)nc4)CC3)c2c1`, the inhibition (PRVABC59, Concentration 49.5 uM, Number of replicates 2.0, Standard deviation 0.8584962379889504 %) was 14.4%; the inhibition (PRVABC59, Concentration 99.01 uM, Number of replicates 2.0, Standard deviation 2.1800251715639205 %) came to 28%; the inhibition (PRVABC59, Concentration 198.0 uM, Number of replicates 2.0, Standard deviation 1.6255789961308644 %) was 43.6%.

With `CC(C)(CO)CN1CC[C@H](c2c[nH]c3ccccc23)C1`, the inhibition is, setting by setting: (PRVABC59, Concentration 49.5 uM, Number of replicates 2.0, Standard deviation 3.1209329969075563 %) 6.14%; (PRVABC59, Concentration 99.01 uM, Number of replicates 2.0, Standard deviation 4.254828207009483 %) 11.2%; (PRVABC59, Concentration 198.0 uM, Number of replicates 2.0, Standard deviation 3.604090306895346 %) 18.1%.

For the compound `O=C(NCC1CC1)c1cc(Cl)ccc1NS(=O)(=O)c1ccc(Oc2ccccc2Cl)cc1`, the inhibition runs as follows: (PRVABC59, Concentration 49.5 uM, Number of replicates 2.0, Standard deviation 1.3484995448740613 %) 43%; (PRVABC59, Concentration 99.01 uM, Number of replicates 2.0, Standard deviation 16.06152873020096 %) 40.6%; (PRVABC59, Concentration 198.0 uM, Number of replicates 2.0, Standard deviation 0.4375207024201935 %) 45.6%.

`CC(C)CNC(=O)c1cc(Cl)ccc1NS(=O)(=O)c1ccc(Oc2ccccc2Cl)cc1`: the inhibition by setting is: (PRVABC59, Concentration 49.5 uM, Number of replicates 2.0, Standard deviation 0.3286348250544809 %) 58.6%; (PRVABC59, Concentration 99.01 uM, Number of replicates 2.0, Standard deviation 0.058762822067828895 %) 54.7%; (PRVABC59, Concentration 198.0 uM, Number of replicates 2.0, Standard deviation 2.167677830824169 %) 37.6%.

The record behind these values is ChEMBL document CHEMBL5606458, “ASAP - ZIKV NS2B-NS3 protease fluorescence single point” (2024).
